What was measured:
Assay in all cases: log2 ratio of Biotin-Ahx-Ub-VS probe labelling (fragment/DMSO); higher = less target engagement (more negative = stronger competition), active = hit call of the paper (q ≤ 0.05, log2 ratio ≤ -1)
Settings in all cases: compound concentration: 200 uM; treatment time: 3 h
USP42 = molecular target: T1, USP42 (UniProt Q9H9J4)
T1 sequence (whole entry): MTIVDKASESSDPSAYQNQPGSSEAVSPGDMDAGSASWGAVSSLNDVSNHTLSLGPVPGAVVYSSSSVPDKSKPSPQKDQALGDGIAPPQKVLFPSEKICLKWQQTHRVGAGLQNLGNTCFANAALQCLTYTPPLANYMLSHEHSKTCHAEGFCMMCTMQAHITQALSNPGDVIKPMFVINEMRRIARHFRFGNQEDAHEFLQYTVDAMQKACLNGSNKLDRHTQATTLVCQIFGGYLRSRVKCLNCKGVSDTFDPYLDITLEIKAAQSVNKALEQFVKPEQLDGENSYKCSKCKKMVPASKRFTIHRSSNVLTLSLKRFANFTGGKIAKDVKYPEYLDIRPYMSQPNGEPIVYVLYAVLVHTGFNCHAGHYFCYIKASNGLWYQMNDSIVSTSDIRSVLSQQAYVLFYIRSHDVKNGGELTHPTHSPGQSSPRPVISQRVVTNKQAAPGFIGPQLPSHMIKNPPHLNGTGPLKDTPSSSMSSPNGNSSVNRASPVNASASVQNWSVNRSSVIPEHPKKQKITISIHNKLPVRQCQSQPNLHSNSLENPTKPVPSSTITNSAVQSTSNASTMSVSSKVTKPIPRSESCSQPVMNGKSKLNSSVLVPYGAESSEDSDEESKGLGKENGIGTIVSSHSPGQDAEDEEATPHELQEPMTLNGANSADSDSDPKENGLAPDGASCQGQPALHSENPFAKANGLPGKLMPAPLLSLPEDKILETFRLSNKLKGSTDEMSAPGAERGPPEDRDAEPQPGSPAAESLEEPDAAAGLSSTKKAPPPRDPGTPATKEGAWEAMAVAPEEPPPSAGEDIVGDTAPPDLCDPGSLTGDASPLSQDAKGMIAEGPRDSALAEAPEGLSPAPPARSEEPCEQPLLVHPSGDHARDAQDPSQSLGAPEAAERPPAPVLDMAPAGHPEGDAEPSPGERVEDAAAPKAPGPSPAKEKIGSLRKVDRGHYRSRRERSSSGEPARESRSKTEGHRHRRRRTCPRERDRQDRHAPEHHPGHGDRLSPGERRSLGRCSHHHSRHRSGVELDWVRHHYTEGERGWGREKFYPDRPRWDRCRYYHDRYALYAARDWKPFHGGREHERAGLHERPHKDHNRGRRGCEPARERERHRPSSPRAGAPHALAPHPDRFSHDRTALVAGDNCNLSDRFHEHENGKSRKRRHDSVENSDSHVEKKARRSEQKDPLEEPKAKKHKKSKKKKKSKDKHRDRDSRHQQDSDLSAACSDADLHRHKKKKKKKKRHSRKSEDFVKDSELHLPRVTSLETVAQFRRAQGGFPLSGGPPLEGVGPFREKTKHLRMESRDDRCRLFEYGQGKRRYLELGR
Procedure, shortened: (§1)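 HEK293T lysate (495 µg per sample, in Tris/CHAPS/IGEPAL buffer with protease inhibitors) was exposed in triplicate for 3 h to fragment at 200 µM or to vehicle, then to Biotin-Ahx-Ub-VS at 0.5 µM final for 1 h. Labelled DUBs were enriched on NeutrAvidin, digested with LysC and trypsin, and analysed by diaPASEF LC-MS/MS. Spectronaut label-free quantities were normalised to the global median, and values are average log2 ratios of fragment over vehicle from an unpaired t-test. Only proteins with ≥2 unique peptides were used.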

USP46 = USP46 (UniProt P62068)
Sequence of USP46 (P62068 whole entry): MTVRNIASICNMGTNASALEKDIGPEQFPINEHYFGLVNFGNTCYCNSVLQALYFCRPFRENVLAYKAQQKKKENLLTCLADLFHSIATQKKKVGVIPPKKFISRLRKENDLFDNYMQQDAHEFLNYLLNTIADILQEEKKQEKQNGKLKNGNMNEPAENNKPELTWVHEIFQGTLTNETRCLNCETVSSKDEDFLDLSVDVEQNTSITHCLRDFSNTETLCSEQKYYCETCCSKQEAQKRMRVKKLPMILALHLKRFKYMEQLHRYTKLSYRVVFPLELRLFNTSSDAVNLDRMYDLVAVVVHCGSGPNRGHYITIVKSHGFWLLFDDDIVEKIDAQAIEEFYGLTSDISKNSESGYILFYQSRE
Procedure, shortened: as §1

USP47 = molecular target: T2, USP47 (UniProt Q96K76)
T2 sequence (whole entry): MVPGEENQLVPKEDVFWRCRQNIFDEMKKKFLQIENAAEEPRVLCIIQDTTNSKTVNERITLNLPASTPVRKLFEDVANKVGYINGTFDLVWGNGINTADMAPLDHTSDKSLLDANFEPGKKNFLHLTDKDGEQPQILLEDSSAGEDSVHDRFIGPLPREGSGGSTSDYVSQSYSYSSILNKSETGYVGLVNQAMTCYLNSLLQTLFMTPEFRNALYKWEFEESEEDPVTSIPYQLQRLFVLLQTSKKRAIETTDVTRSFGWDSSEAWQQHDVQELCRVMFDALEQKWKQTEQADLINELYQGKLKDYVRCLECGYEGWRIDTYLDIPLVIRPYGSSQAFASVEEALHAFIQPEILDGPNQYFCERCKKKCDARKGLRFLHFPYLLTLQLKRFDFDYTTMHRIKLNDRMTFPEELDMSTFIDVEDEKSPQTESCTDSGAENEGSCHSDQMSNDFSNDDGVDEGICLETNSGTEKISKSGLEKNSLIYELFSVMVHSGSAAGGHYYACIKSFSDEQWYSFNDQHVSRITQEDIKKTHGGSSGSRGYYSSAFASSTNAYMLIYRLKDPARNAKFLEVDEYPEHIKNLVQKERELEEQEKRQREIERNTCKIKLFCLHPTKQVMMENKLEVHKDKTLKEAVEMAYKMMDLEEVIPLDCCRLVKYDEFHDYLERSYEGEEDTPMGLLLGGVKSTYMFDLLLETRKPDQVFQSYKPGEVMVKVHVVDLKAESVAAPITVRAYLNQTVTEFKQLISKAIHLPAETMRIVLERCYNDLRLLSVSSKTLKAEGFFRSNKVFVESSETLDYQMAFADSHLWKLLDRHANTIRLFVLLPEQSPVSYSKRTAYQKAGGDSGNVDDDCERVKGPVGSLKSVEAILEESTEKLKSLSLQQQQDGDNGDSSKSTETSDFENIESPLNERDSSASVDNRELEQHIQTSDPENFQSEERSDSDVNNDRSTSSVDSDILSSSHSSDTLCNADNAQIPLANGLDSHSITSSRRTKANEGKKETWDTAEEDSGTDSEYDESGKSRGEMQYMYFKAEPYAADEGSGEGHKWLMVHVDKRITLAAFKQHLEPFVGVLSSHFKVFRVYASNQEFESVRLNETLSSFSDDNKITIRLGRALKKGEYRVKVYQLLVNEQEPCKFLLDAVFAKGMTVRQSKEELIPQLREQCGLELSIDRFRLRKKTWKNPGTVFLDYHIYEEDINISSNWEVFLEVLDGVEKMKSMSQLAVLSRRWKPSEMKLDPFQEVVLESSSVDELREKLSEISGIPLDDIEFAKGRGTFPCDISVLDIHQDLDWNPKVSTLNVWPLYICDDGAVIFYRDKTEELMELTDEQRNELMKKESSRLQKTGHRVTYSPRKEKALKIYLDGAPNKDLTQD
Procedure, shortened: as §1

USP48 = molecular target: T3, USP48 (UniProt Q86UV5)
T3 sequence (whole entry): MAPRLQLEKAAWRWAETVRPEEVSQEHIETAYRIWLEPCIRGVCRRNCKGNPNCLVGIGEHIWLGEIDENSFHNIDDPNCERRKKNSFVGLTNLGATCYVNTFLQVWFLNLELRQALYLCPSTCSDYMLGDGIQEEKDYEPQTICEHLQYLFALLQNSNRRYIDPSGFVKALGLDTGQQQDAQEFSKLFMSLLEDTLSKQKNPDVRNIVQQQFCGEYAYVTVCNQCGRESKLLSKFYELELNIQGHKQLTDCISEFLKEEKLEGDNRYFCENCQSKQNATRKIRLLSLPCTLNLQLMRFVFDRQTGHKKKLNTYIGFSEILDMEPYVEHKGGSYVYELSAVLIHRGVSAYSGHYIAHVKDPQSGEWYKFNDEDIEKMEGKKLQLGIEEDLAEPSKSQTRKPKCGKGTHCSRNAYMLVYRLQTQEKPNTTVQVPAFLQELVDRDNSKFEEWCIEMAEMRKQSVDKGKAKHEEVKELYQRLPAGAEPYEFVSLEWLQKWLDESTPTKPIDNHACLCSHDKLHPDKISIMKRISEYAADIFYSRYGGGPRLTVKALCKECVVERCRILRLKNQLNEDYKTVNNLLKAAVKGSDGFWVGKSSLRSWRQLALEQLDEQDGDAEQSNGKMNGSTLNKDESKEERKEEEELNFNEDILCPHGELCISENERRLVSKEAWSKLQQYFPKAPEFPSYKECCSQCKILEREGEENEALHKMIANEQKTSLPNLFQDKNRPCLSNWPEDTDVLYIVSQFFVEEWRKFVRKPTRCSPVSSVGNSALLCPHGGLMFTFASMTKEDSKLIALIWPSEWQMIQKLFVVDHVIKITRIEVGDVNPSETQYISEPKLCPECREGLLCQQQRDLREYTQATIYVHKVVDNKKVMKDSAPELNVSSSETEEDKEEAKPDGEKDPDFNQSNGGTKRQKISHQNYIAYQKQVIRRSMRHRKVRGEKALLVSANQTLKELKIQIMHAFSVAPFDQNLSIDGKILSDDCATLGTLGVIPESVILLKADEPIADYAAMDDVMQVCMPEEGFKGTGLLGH
Procedure, shortened: as §1

USP5 = molecular target: T4, USP5 (UniProt P45974)
T4 sequence (whole entry): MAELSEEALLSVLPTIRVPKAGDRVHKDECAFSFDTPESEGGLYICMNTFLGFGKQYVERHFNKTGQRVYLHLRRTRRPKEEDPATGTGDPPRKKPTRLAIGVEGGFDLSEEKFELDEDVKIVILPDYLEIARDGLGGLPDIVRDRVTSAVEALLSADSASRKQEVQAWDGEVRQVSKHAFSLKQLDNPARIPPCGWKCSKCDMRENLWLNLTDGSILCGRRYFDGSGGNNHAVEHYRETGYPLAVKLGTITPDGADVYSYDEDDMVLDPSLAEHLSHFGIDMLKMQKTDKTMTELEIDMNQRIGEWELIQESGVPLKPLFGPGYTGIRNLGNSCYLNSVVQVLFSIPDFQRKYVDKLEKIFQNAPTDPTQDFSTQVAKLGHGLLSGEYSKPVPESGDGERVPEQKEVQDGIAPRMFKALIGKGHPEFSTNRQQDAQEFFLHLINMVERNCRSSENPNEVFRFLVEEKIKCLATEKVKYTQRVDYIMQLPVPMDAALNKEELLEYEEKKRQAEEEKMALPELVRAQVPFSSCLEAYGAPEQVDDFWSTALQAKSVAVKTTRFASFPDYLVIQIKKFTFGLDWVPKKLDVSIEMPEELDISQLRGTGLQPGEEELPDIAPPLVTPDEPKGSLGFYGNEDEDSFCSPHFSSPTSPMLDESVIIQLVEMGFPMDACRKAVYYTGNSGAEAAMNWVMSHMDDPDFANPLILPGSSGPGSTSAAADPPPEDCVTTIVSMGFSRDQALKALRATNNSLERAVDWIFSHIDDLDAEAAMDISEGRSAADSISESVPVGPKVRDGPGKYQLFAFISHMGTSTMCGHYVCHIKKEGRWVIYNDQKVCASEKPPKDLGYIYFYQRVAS
Procedure, shortened: as §1

USP54 = USP54 (UniProt Q70EL1)
Sequence of USP54 (Q70EL1 whole entry): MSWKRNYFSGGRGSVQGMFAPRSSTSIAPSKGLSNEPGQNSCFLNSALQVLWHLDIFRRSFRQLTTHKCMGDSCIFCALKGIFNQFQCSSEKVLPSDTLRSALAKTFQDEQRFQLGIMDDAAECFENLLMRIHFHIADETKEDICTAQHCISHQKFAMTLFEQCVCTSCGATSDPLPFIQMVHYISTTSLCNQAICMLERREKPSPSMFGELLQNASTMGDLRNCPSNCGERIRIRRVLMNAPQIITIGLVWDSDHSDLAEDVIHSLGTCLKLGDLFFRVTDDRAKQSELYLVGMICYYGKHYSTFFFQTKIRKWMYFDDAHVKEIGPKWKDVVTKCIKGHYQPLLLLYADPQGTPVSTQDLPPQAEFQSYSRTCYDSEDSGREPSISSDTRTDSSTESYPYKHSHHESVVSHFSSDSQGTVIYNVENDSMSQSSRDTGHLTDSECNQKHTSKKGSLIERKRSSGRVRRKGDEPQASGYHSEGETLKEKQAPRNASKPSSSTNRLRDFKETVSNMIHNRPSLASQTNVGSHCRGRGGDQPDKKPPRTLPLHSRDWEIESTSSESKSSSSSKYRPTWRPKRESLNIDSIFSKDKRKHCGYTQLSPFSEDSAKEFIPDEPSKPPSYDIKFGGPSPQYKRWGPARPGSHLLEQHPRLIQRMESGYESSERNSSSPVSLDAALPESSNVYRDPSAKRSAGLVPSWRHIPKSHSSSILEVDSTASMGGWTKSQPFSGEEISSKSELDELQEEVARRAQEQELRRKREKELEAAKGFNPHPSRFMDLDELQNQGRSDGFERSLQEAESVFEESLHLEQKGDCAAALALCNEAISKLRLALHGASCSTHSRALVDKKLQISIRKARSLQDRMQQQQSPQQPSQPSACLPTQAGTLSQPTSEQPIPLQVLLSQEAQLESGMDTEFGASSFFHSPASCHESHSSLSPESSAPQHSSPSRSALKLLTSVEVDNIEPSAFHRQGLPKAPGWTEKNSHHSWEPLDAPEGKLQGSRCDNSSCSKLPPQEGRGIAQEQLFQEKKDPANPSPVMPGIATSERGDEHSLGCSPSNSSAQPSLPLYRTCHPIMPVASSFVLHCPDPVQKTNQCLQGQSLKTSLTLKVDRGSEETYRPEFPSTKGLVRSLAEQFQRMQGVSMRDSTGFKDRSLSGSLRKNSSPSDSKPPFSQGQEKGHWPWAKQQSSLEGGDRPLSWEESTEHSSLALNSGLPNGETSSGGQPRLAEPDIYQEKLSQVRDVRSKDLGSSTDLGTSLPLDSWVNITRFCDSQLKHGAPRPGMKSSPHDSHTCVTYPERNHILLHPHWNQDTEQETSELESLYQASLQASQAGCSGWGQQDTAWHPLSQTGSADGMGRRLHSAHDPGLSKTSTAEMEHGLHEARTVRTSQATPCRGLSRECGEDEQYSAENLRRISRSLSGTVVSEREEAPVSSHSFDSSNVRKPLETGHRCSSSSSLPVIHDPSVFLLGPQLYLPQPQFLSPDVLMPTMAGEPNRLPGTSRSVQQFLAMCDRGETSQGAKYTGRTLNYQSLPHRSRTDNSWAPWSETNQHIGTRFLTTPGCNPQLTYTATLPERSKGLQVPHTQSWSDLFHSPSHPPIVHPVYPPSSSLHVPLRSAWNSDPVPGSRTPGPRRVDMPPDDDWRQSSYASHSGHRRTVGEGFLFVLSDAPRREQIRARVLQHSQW
Procedure, shortened: as §1

USP7 = USP7 (UniProt Q93009)
Sequence of USP7 (Q93009 whole entry, looked up): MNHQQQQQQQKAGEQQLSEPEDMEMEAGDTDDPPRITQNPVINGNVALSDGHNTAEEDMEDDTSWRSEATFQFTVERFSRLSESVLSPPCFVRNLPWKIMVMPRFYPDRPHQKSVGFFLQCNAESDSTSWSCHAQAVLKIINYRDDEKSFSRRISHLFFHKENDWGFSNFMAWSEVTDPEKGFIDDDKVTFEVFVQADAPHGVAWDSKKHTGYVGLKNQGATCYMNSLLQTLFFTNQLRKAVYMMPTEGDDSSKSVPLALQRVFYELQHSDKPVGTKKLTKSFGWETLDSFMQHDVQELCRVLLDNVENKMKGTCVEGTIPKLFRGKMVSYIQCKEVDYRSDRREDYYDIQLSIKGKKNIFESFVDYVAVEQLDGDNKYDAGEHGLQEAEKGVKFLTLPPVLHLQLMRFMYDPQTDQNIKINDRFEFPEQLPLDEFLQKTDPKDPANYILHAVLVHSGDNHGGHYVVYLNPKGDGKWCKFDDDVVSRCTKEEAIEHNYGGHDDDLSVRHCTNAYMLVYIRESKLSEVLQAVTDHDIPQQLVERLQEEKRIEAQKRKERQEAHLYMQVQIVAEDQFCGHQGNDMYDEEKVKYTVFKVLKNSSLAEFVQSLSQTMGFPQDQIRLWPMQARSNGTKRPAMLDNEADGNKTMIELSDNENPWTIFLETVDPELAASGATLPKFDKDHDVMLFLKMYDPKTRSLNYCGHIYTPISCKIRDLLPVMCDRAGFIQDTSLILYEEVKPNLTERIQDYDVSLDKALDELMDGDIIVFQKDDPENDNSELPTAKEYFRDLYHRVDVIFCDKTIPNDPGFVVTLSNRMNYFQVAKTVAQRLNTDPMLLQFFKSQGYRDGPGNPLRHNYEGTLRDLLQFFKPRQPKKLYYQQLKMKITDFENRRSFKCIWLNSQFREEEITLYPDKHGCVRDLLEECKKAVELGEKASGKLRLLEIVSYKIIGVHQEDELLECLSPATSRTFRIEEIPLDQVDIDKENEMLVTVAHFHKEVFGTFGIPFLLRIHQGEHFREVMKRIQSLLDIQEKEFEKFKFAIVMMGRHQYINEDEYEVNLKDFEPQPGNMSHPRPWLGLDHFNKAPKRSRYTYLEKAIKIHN
Procedure, shortened: as §1

USP8 = molecular target: T5, USP8 (UniProt P40818)
T5 sequence (whole entry): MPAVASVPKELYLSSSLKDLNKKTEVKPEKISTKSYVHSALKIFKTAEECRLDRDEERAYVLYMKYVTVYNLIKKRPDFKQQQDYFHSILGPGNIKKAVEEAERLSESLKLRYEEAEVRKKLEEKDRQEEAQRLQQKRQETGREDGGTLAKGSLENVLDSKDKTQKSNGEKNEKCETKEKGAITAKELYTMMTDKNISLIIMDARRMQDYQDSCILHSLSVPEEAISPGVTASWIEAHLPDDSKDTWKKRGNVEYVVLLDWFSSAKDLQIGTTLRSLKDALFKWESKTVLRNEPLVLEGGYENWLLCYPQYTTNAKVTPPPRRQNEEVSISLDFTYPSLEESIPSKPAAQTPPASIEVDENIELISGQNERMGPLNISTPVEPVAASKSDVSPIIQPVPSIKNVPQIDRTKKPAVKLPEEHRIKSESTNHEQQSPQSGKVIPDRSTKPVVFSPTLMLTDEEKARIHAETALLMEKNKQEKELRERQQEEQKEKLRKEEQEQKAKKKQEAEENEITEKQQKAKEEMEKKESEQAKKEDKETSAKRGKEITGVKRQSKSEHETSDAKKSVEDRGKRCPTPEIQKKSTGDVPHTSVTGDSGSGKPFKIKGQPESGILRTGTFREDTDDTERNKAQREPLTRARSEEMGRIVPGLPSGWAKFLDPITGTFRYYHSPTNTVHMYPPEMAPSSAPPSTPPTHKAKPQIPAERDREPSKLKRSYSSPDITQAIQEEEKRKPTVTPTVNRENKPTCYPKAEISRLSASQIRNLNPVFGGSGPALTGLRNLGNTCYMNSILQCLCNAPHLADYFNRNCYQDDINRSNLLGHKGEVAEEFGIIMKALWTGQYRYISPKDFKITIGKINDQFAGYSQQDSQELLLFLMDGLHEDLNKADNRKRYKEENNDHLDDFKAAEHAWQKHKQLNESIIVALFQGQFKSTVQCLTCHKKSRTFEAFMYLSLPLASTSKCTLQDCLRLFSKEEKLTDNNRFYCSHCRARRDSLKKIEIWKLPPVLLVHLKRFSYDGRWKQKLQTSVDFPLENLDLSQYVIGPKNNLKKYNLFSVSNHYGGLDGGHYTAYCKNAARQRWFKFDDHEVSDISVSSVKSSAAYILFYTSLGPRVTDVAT
Procedure, shortened: as §1

Measured: log2 ratio of Biotin-Ahx-Ub-VS probe labelling

O=C(CCl)N1CCC(S(=O)(=O)c2ccc(F)cc2)CC1
inactive: USP42 -0.133 | USP46 -0.0321 | USP47 -0.145 | USP48 -0.355 | USP5 0.248 | USP54 0.501 | USP7 -0.535 | USP8 -0.0595

From the supplement of paper PMC11732987, “Enantioselective OTUD7B fragment discovery through chemoproteomics screening and high-throughput optimisation” (Communications Chemistry, 2025)
